# TRPV1 ag = activates the human vanilloid receptor TRPV1; Q8NER1; 0.19% of 320,000 active; TRPV1-expressing cells, Fluo-8 calcium influx, agonist mode; activation, % at 8.33 µM; in the data active = activation above about 80%; inconclusive = between about 30% and that limit; also: 0% is about no effect
# Target sequence (Q8NER1 whole entry, looked up): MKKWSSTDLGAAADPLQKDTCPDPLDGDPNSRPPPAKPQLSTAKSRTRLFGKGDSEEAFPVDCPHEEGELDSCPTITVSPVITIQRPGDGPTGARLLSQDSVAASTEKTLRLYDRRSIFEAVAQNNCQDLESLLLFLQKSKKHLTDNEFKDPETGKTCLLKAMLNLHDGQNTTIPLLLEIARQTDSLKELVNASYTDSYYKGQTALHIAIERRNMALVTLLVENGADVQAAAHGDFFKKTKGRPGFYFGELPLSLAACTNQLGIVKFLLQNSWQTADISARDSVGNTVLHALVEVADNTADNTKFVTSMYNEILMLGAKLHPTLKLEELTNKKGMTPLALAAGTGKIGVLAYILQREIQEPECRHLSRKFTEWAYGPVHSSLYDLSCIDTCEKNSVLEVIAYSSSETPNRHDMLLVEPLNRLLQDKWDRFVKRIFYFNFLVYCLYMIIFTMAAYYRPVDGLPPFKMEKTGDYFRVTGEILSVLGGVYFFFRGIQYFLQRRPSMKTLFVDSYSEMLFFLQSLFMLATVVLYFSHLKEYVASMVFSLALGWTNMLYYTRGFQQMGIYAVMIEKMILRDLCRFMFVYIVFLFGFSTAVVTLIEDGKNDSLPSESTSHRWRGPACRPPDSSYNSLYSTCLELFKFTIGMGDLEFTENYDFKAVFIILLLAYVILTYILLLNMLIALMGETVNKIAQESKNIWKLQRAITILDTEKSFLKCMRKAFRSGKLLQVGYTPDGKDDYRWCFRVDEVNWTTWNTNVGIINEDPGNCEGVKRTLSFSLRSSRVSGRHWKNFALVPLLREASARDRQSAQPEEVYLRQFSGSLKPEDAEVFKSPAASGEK
#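 Cells expressing TRPV1 were dye-loaded with Fluo-8 and read kinetically: 10 s baseline, 3 min after compound (agonist portion), then 2 min after EC20 capsaicin (allosteric enhancer portion). Calcium-bound dye fluorescence at 480/520 nm.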
# TRPML1 blocker = inhibitors of human TRPML1 channel | AID 624415 | activity change, negative = inhibition, % (no concentration beside the values) | TRPML1-inducible cells, Ca2+ dye fluorescence, FDSS; hits give low values; inhibition of EC80 agonist-evoked calcium signal | 0.02% of 390,000 active | Q9GZU1; in the data active = activity change below about -50%; inconclusive = between about -30% and that limit;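 also: stimulus is agonist 54-4 at its EC80 concentration; % is scaled to controls: 0 for no effect and ±100 for the full control effect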
#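 TRPML1-DL cells, Tet-induced overnight (~16 h, 37 °C) at 1,500 cells/well, were loaded with Ca8 no-wash dye plus quencher for 45-90 min at room temperature. Compounds were pinned during FDSS kinetic reading; agonist 54-4 at EC80 (4 uM final) then added.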
# TRPML1 agonist = human mucolipin-1 channel agonism; activation, % (no concentration beside the values); 0.12% of 410,000 active; TRPML1-expressing cells, Ca2+ dye fluorescence, FDSS; Q9GZU1; in the data active = activation above about 50%; inconclusive = mostly about 30% to 49%; also: 0% is about no effect
#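 TRPML1-DL cells, Tet-induced overnight (~16 h, 37 degrees C), loaded 45-90 min at room temperature with Ca8 no-wash calcium dye plus quencher. FDSS fluorescence: 10 s baseline, compound pin-transfer, 110 s agonist read, then EC80 54-4 (4uM final) and 110 s antagonist read.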
# TRHR PAM = allosteric enhancers of human TRH receptor. TRHR cells, fluo-8 calcium fluorescence, EC20 TRH enhancement. 0.66% of 360,000 active. AID 493056. enhancement, % at 2 µM. P34981; in the data active = enhancement above about 30%; also: 0% is about no effect
#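 Enhancer read-out: after compound pinning and an initial kinetic agonist-mode read, an EC20 of TRH (10 nM final) was injected and fluo-8 calcium signal (Ex 480/Em 530) followed at 1 s/cycle for 100 cycles in TRHR-expressing cells.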
# TRPV1 PAM = human TRPV1 potentiation | Q8NER1 | TRPV1-expressing cells, Fluo-8 calcium influx, capsaicin EC20 potentiation | potentiation, % at 8.33 µM | 0.02% of 320,000 active; in the data active = potentiation above about 80%; inconclusive = between about 30% and that limit; also: 0% is about no effect
#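 Fluo-8 calcium influx in TRPV1-expressing cells, kinetic read (ex 480/em 520 nm). Compound added and read 3 min for agonist activity, followed by capsaicin at EC20 final and 2 min further read for enhancement.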
# TRHR ag = agonists of human TRH receptor | TRHR cells, calcium flux fluo-8, FDSS agonist mode | activation, % at 2 µM | 0.18% of 360,000 active | AID 493084; in the data active = activation above about 30%; also: 0% is about no effect
#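 Agonist-mode FDSS calcium read (Ex 480/Em 530, 1 s cycles) in 1536-well TRHR cells with fluo-8 dye, after 10-cycle baseline and 23 nL compound addition; TRH at EC20 (10 nM final) added afterwards for the enhancer phase.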
# * hit, by the source's call; ? = inconclusive; · = no result shown; ! = a repeat was not active. A selection: hits, their analogues and other compounds. The true share with any hit is near 0.99%.
SMILES,TRPV1 ag,TRPML1 blocker,TRPML1 agonist,TRHR PAM,TRPV1 PAM,TRHR ag
CN1CCCc2cc(/C=C/c3ccnc4ccccc34)ccc21,·,·,52*,·,·,·
COc1cc2oc(=O)c(CC(=O)N3CCCCC3)c(C)c2cc1Cl,·,-19,0,4,·,0
CC(C)(C)OC(=O)CNC(=O)c1[nH]cnc1C(=O)N[C@@H](Cc1ccccc1)C(=O)OC(C)(C)C,82*,32,1,1,-20,1
CC(=O)Nc1ccc(S(=O)(=O)NC2CC(=O)N(c3ccc4c(c3)OCCO4)C2)cc1 (stereo not given),2,4,0,40*,-6,0
Cc1onc(-c2ccccc2)c1C(=O)N1CCCN(C(=O)c2c(-c3ccccc3)noc2C)CC1,3,-3,0,-11,-10,0
C=CCN=C1S/C(=C\c2ccc(Cl)cc2)C(=O)N1CC=C,1,2,0,2,1,0
COc1cc(C(=O)NCC(=O)N/N=C/c2ccccn2)cc(OC)c1OC,0,6,2,35*,-1,1
CC(C)Oc1cccc(C(=O)NC(=S)NCc2cccnc2)c1,0,37,7,40*,6,-2
COc1ccccc1/C=C/c1cnccn1,·,·,-1,·,·,·
N=C1/C(=C\c2coc3ccccc3c2=O)C(=O)N=C2SC=CN12,?,-7,72*,53*,0,199*
N/C(=N\OC(=O)c1ccc(Cl)cc1)c1nonc1N,81*,16,1,-1,-1,0
O=C(C[n+]1c2ccccc2cc2ccccc21)c1ccc(F)cc1,·,·,0,·,·,·
CC1(C)Cc2nc3sc4c(N(CCO)CCO)nnnc4c3cc2CO1,-3,-6,0,30*,-3,0
CCC(C)N1C(=O)/C(=C/c2c(NCCCOC(C)C)nc3c(C)cccn3c2=O)SC1=S (stereo not given),6,2,?,-6,7,34*
COC(CN(C)C(=O)c1cn(C)c2ccc(S(=O)(=O)N(C)C3CCCCC3)cc2c1=O)OC,1,0,1,31*,21,0
CCNC(=S)N1CCC(C(=O)c2ccc(Cl)cc2)CC1,81*,12,1,-2,1,0
CC(C)OC(=O)c1c2c(n3ccccc13)C(=O)c1ccccc1C2=O,24,-9,21,2,8,75*
CCCCCCCCCCCCCCCC[n+]1ccc(/C=C/c2c[nH]c3ccccc23)cc1,·,·,16,·,·,·
CCOc1ncccc1C(=O)OCC(=O)Nc1ccc(C)c(S(=O)(=O)N(C)C)c1,-1,9,1,36*,6,0
O=S(=O)(c1ccc2c(c1)OCCO2)N1CCN(S(=O)(=O)c2cccc3cccnc23)CC1,·,·,·,1,·,2
COc1cc(O)c(C(CC(=O)N2CCCCC2)c2cc(OC)c(OC)c(OC)c2)c(OC)c1 (stereo not given),1,7,1,-1,?,0
O=C(Nc1cccnc1)C1=NN(C2CCS(=O)(=O)C2)C(=O)CC1 (stereo not given),0,8,1,39*,2,0
N#C/C(=C\c1coc2ccc(O)cc2c1=O)C(=O)Nc1nc2ccccc2s1,?,-22,72*,16,-9,74*
CCN(CC)c1ccc2cc(C(N)=O)c(=N)oc2c1,?,-7,56*,1,-11,25
O=C(NC1CCCC1)C(c1ccc(F)cc1)N(C(=O)Cc1cccs1)c1ccc2c(c1)OCCO2 (stereo not given),28,-2,1,30*,-23,0
SMILES,TRPV1 ag,TRPML1 blocker,TRPML1 agonist,TRHR PAM,TRPV1 PAM,TRHR ag
CC(C)(C)C(=O)NC(=S)NNC(=O)c1ccc(-c2ccccc2)cc1,?,4,80*,-3,-21,58*
CC(C)(C)c1ccc(C(=O)C[n+]2cccc(Br)c2)cc1,·,·,0,·,·,·
Cc1ccccc1-n1c2nc(=O)n(C)c(=O)c-2cc2ccccc21,4,1,0,-3,-11,0
CC(C)c1ccc(NC(=O)c2cccc(Br)c2)cc1,93*,-14,-1,-7,6,0
O=C1C[C@H]2C=CCc3cccc(c32)CN1Cc1ccc(Cl)cc1,·,·,0,·,·,·
CCN(CC)c1ccc(/C=C/c2ccnc3ccccc23)cc1,·,·,54*,·,·,·
O=c1c2nccnc2[nH]c(=S)n1Cc1ccccc1,1,-12,-1,5,?,0
O=C(Nc1ccc2c(c1)CCC2)c1cccc(F)c1,97*,10,0,-9,-17,6
CC1CCN(C(=O)/C=C/c2ccc(C(C)(C)C)cc2)CC1,89*,-11,3,-6,-11,0
SCc1nc2ccccc2[nH]1,·,·,0,·,·,·
CC(C)C(NS(=O)(=O)c1cccc(C(F)(F)F)c1)C(=O)NCc1cccs1 (stereo not given),-1,-6,-1,5,-5,-3
CCOc1ccc(C(=O)Nc2cccc(C)n2)cc1,?,-3,-1,41*,-15,0
Cn1c(=O)c(C(=O)NNC(=O)c2cccc(Cl)c2)c(O)c2ccccc21,1,9,-1,-1,0,0
O=S(=O)(Nc1nc2ccccc2nc1Nc1ccc2c(c1)OCO2)c1ccccc1,-5,18,0,14,?,2
CN(C)CCCN(C(=O)COc1ccccc1)c1nc2c(F)cccc2s1,?,·,·,32*,-19,1
COc1ccc(NC(=O)c2ccc(Br)c(S(=O)(=O)N3CCOCC3)c2)cc1,98*,-6,-1,-1,-27,0
Cc1ccc(S(=O)(=O)N2CCN(c3nc(-c4cncs4)nc4ccccc34)CC2)cc1,·,·,-1,·,·,·
CN(C)c1ccc(-c2cc(C3C4C=CCCC4(C)C(=O)N3Cc3ccccc3)ccc2F)cc1 (stereo not given),·,2,1,·,·,·
CC(C)=CCC/C(C)=C/COc1c2ccoc2cc2oc(=O)ccc12,?,59,0,-3,-9,0
Cc1cccc2c(=O)[nH]c3c(-c4nc(-c5ccc(Cl)cc5)cs4)c(O)cn3c12,·,·,0,·,·,·
N#Cc1c(N)n(CCNC(=O)c2cccs2)c2nc3ccccc3nc12,1,19,0,1,-8,0
COc1cccc(/C=C(\C#N)c2nc3ccc(C)cc3[nH]2)c1,·,13,1,-3,·,-1
CCCn1c(C(C)Nc2nc(-c3cc(Cl)c(N)c(Cl)c3)cs2)nc2cc(Cl)c(N3CCCCC3)cc21 (stereo not given),86*,-3,-1,-1,17,0
CCCCN(C)C1=CC2=CC(=C(C#N)C#N)CCC2CC1 (stereo not given),101*,-64*,125*,-9,-2,261*
Cc1ccc([C@@H]2CC(=O)[C@@H]3CN(S(=O)(=O)c4ccc(C)cc4)[C@H](c4cccc5ccccc45)C[C@@H]3N2S(=O)(=O)c2ccc(Cl)cc2)cc1,·,2,1,·,·,·
O=C(O)c1ccc(Cl)c(NCc2ccncc2)c1,-5,12,-1,11,-7,1
